Screening data (PubChem BioAssay)
The list is not random: actives were taken first. Their share in the collection is about 8.8%.
KB-3-1 tox – kills parental KB-3-1 adenocarcinoma cells; hit rate 1.4% among 400,000; Potency, µM (series often up to 46.1 µM), actives largely listed as cytotoxic; KB-3-1 viability, CellTiter-Glo ATP luminescence, 72 h; also: nearly all actives have a fitted effect of over 60% in size
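Multi-concentration cytotoxicity screen in KB-3-1 cells grown in DMEM lacking phenol red with 10% FBS. After 72 h at 37 °C with compound, ATP-dependent luminescence was recorded.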
KB-V1 cytotox – KB-V1 MDR subline cytotoxicity; AID 1347076; KB-V1 MDR cells viability, CellTiter-Glo, 72 h; Potency, µM (top dose mostly 46.1 µM), usual class: cytotoxic; hit rate 3.4% among 400,000; also: nearly all actives have a fitted effect of over 60% in size
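Cytotoxicity via CellTiter-Glo luminescence after 72 h compound exposure at 37 degrees C. Cells: drug-selected KB-V1 line, DMEM phenol-red free plus 10% FBS. Compounds tested at multiple concentrations; normalized data fitted to concentration-effect curves.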
HT1080-NT tox – kills 2HG-producing HT-1080-NT fibrosarcoma cells | HT-1080-NT fibrosarcoma viability, CellTiter-Glo ATP luminescence, 48 h | Potency, µM (highest dose often 46.1 µM), actives largely listed as cytotoxic | hit rate 1.6% among 360,000 | AID 686970;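 also: NT is the 2HG producing partner of a matched IDH1 knockdown line; nearly all actives have a fitted effect of over 55% in size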
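Viability by CellTiter-Glo luminescence after 48 h compound exposure at 37C of HT-1080-NT cells (750/well, RPMI, 5% FBS). % activity scaled between DMSO wells and medium-only wells, then curve-fitted and categorized by curve class.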
IL1B secr inh – inflammasome signaling inhibition, IL-1 beta readout | THP-1 LPS/ATP IL-1B secretion, AlphaLISA, 16 h; active compounds read low | activity change, % at 57.5 µM | hit rate 4.7% among 360,000 | AID 743279; in the data active = activity change below about -50%; inconclusive = mostly about -30% to -49%
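Secreted IL-1B measured by AlphaLISA bead assay after 16 h compound exposure of THP-1 cells; compounds (final up to 57.5 uM) added 1 h before LPS (250 ng/mL) and ATP (1.25 mM) stimulation; lower signal means less secretion.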
HT1080 IDH1KD tx – kills HT-1080 cells with IDH1 knockdown | HT-1080 IDH1 knockdown viability, ATP luminescence, 48 h | Potency, µM (highest dose often 46.1 µM), usual class: cytotoxic | hit rate 2% among 360,000 | AID 686971
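Using the IDH1-knockdown HT-1080 line run in the same batch and compound series as the NT line, viability after 48 h at 37 °C was determined by CellTiter-Glo luminescence and expressed as % activity.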
Each line names hits and unclear results; the compound was inactive in the other large screens. Unless noted, calls follow the shape of the dose curve; as a rule, active = well fitted curve in the direction sought with a large enough effect; inconclusive = small, poorly fitted or top-dose-only effect, or another doubt; inactive = no such curve, though single readings can be large; an effect the other way counts as inactive or inconclusive.

COC(=O)C[C@H]1C=C[C@H](NC(=O)c2cccc(F)c2)[C@@H](CO)O1	none
CCc1sc(C(=O)Nc2ccc3c(c2)OCO3)cc1C	IL1B secr inh -80
COc1ccc(S(=O)(=O)N2CCC(C(=O)Oc3ccc(C)cc3)CC2)cc1OC	none
c1ccc(-c2nc(-c3ccncc3)no2)cc1	none
COCc1cc(CN2CCCC2)c(O)c2ncccc12	KB-3-1 tox inconclusive, KB-V1 cytotox inconclusive, HT1080-NT tox 1.1µM, HT1080 IDH1KD tx 0.63µM
Nc1c(-c2ccc(Cl)cc2)cnn1-c1cccc(C(F)(F)F)c1	none
CCOc1c(Br)cc(/C=C(\C#N)C(=O)NC2CC2)cc1OC	KB-V1 cytotox inconclusive, HT1080-NT tox 23µM, HT1080 IDH1KD tx inconclusive
CN(Cc1cccnc1)C(=O)Cc1ccc(NS(=O)(=O)c2cccc(C(F)(F)F)c2)cc1	none
O=C(N/C(=C/c1ccc(Cl)cc1)c1nc2ccccc2[nH]1)c1ccco1	KB-V1 cytotox 12µM
COc1cccc(C(c2c(NC(=O)c3ccco3)sc(C)c2C)N2CCOCC2)c1 (stereo not drawn)	KB-3-1 tox 23µM, KB-V1 cytotox inconclusive
Cc1ccc(NC(=O)N(Cc2nc3ccccc3c(=O)[nH]2)Cc2cccs2)cc1	none
COc1ccc(-c2c[n+](CC(=O)N3c4ccccc4Sc4ccccc43)c3n2CCC3)cc1	KB-3-1 tox inconclusive, HT1080-NT tox inconclusive, IL1B secr inh -61.5, HT1080 IDH1KD tx inconclusive
Cc1cccc(C)c1-n1nnnc1C1c2ccccc2C(=O)N1CCc1ccc(O)cc1 (stereo not drawn)	none
CCCCOc1ccc(CSC(=N)N)cc1Cl	HT1080-NT tox 18µM, IL1B secr inh -101, HT1080 IDH1KD tx 15µM
CCOC(=O)Nc1ccc2c(c1)N(C(=O)CCN1CCOCC1)c1ccccc1S2=O (stereo not drawn)	KB-3-1 tox inconclusive, KB-V1 cytotox inconclusive, HT1080-NT tox inconclusive, IL1B secr inh -63
CC(=O)OC(C(=O)Nc1nccs1)c1ccccc1 (stereo not drawn)	none
COc1ccccc1C(=O)N1c2ccccc2Sc2ccccc21	KB-3-1 tox 20.6µM, KB-V1 cytotox inconclusive
c1ccc(-c2cccc(-c3ccccn3)n2)nc1	KB-3-1 tox inconclusive, KB-V1 cytotox 1.8µM, HT1080-NT tox inconclusive, HT1080 IDH1KD tx 0.28µM
CCC(=O)OCC(=O)C1(OC(=O)CC)[C@H](C)C[C@H]2[C@H]3[C@H]([C@@H](O)C[C@@]21C)[C@@]1(C)C=CC(=O)C=C1C[C@H]3Cl (stereo partly drawn)	HT1080-NT tox inconclusive, IL1B secr inh -51, HT1080 IDH1KD tx inconclusive
CC(C)NC(=O)CSc1nc(Cc2ccccc2)nc2ccccc12	IL1B secr inh -70
Cc1cc(Nc2ccccc2C)c2cccc(C)c2n1	none (no result: HT1080-NT tox, IL1B secr inh, HT1080 IDH1KD tx)
COc1ccc(-c2cnc3c(NC=O)cc(-c4cccc(NS(C)(=O)=O)c4)cn23)cc1OC	KB-3-1 tox inconclusive, HT1080-NT tox 2.3µM, HT1080 IDH1KD tx 4.6µM
O=C(NCc1nnc(SCc2ccc(F)cc2)n1-c1ccc(F)cc1)C12CC3CC(CC(C3)C1)C2	KB-3-1 tox 23µM, KB-V1 cytotox inconclusive, HT1080-NT tox inconclusive, IL1B secr inh inconclusive, HT1080 IDH1KD tx inconclusive
CC(=O)/C=C\c1ccccc1OC(=O)c1cc2ccccc2oc1=O	none
Cc1ccc2c(c1)CCCN2C(=O)CCc1nc2ccccc2c(=O)[nH]1	KB-3-1 tox inconclusive, KB-V1 cytotox inconclusive, HT1080-NT tox 8.2µM, HT1080 IDH1KD tx inconclusive
Clc1ccc(Nc2ccc(NCc3ccccc3)nn2)cc1	KB-V1 cytotox 16.4µM
COc1ccc(N2CCN(C(=O)C(=O)c3cn(CC(=O)N4CCCC4)c4ccccc34)CC2)cc1	KB-3-1 tox inconclusive, KB-V1 cytotox inconclusive
O=C(N/N=C/C(Br)=C/c1ccccc1)c1cc(-c2ccco2)[nH]n1	KB-3-1 tox inconclusive, KB-V1 cytotox inconclusive, HT1080-NT tox inconclusive, IL1B secr inh -68, HT1080 IDH1KD tx inconclusive
C/C(=N\NC(=O)c1cc(-c2cccc([N+](=O)[O-])c2)n[nH]1)c1ccccc1O	KB-3-1 tox inconclusive, HT1080-NT tox inconclusive, HT1080 IDH1KD tx 23µM
CC(=O)N1CCN=C1SCc1ccc(C)cc1	none
CCCCC(=O)NC(c1ccccc1Cl)c1c(O)ccc2ccccc12 (stereo not drawn)	HT1080-NT tox inconclusive, IL1B secr inh -89.4, HT1080 IDH1KD tx inconclusive
CCC(=NCc1ccco1)c1c(C(F)(F)F)[nH]n(-c2nc3ccccc3s2)c1=O	KB-V1 cytotox 21µM
CSc1nnc(-c2sc3cc(Cl)ccc3c2Cl)n1C	KB-3-1 tox inconclusive, KB-V1 cytotox 18.4µM
CN(C)c1oc(-c2ccc(OCc3ccccc3)cc2)nc1C#N	KB-V1 cytotox 20.6µM
COc1cc2ccccc2cc1C(=O)N1CCN(c2ccccn2)CC1	none
COc1cc(CNC2CCCCCCC2)cc(Cl)c1OC	KB-3-1 tox inconclusive, KB-V1 cytotox inconclusive, IL1B secr inh -80, HT1080 IDH1KD tx inconclusive
CCN(CC)C(=O)CSc1nnc([C@H](Cc2c[nH]c3ccccc23)NC(=O)OC(C)(C)C)o1	KB-V1 cytotox 15µM
CC(=O)N1c2ccccc2N=C(c2ccc3c(c2)OCO3)C1C(=O)NCc1ccccc1 (stereo not drawn)	KB-V1 cytotox inconclusive
COc1cccc(Oc2nc(-c3ccncc3)nc3ccccc23)c1	KB-3-1 tox inconclusive, KB-V1 cytotox inconclusive, IL1B secr inh inconclusive
COc1ccc(-c2nnn(CC(=O)N(CC(=O)NC3CCCC3)Cc3ccco3)n2)cc1OC	none
CC(C)(C)c1ccc(-c2csc(NNC3=NCCCCC3)n2)cc1	KB-V1 cytotox inconclusive, IL1B secr inh -61, HT1080 IDH1KD tx inconclusive
CCOC(=O)[C@H]1[C@H]2COc3ccc(Br)cc3[C@@H]2N2C(=O)CN(Cc3ccc(Cl)cc3)C(=O)[C@@]12C	KB-3-1 tox inconclusive
CCN(CC)CCNC(=S)Nc1ccc2nc(N3CCCC3)cc(C)c2c1	KB-3-1 tox 15µM, HT1080-NT tox inconclusive, IL1B secr inh -66, HT1080 IDH1KD tx inconclusive
Cc1nc(-n2nc(C)c(CCC(C)C)c2C)sc1C(=O)Nc1ccc(Br)cc1	none (no result: HT1080-NT tox, IL1B secr inh, HT1080 IDH1KD tx)
Cn1c(=O)c(=O)n(C)c2cc(NS(=O)(=O)c3ccc(Br)cc3)c(Cl)cc21	none (no result: HT1080-NT tox, IL1B secr inh, HT1080 IDH1KD tx)
COc1ccc([N+](=O)[O-])cc1NC(=O)C(C)OC(=O)CSC(C)C(=O)Nc1cc(C)on1 (stereo not drawn)	none
CC(C(=O)NC1CCCC1)N(C(=O)Cn1nnc(-c2ccc(F)cc2)n1)c1ccccc1F (stereo not drawn)	KB-V1 cytotox inconclusive, IL1B secr inh -65.8
CN(C)/C=C(/C(=O)c1ccc(Cl)c(Cl)c1)S(C)(=O)=O	none
Cc1cccc(NC(=S)NC2CC3C=CC2C3)c1 (stereo not drawn)	none
OCC1OCOC2C(CO)OCOC12 (stereo not drawn)	none
O=C1NN=C(c2ccc(Cl)cc2)CC1c1cccc(Br)c1 (stereo not drawn)	KB-V1 cytotox inconclusive, HT1080-NT tox inconclusive, IL1B secr inh -51.3, HT1080 IDH1KD tx inconclusive
